Screening results: PubChem BioAssay, Broad Institute
C2C12 statin = protects C2C12 myotubes from simvastatin toxicity; ATP luminescence, 48 h; scaled: DMSO 0, geranylgeraniol control 100; rescue of ATP level, % at 7.49 µM; 0.78% of 330,000 active; AID 602340;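 active means mean ATP rescue above about 67%, or every replicate alone reaching that limit, limit read from the data, passing the limit was not always enough; inconclusive means no clear call, values can overlap the other calls; inactive means mean under the limit and some replicate under it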;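 further: myotubes were challenged with 10 µM simvastatin during compound exposure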
miR-122 sensor = miR-122 inhibition in Huh7 cells | AID 602342 | activation (reporter increase), % at 12.5 µM | Huh7 miR-122 Renilla luciferase sensor, 48 h; neutral wells = 0, positive control = 100 | 0.3% of 340,000 active;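 active means mean replicate activation score at least 90 and every replicate individually at or above 90; inconclusive means only one of the two criteria met; inactive means neither criterion met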;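 further: higher luciferase means less miR-122 activity so hits act as miR-122 inhibitors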
PvdQ acylase = blocks Pseudomonas aeruginosa PvdQ acylase activity; 0.063% of 340,000 active; inhibition, % at 10 µM; purified PvdQ acylase, fluorescence plate reader; AID 488965; in the data active means inhibition above about 30%, passing the limit was not always enough; inconclusive means no clear call, values can overlap the other calls;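 further: 0% = vehicle neutral wells and 100% = reference inhibitor wells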
PGC1a acetyl inh = lowers PGC1a acetylation signal in U2OS cells; inhibition, % at 15.6 µM; AlphaScreen anti-acetyl-lysine; with virally co-expressed GCN5 acetyltransferase; 0.17% of 350,000 active;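 active means every replicate shows inhibition of at least 40%; inconclusive means mean inhibition at least 40% but some replicate below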;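 further: 0% = neutral control wells and 100% = positive control wells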
DENV2 CPE rescue = inhibitors of DENV2 cytopathic effect; AID 651640; 1.7% of 350,000 active; CPE inhibition, % at 9.99 µM; DENV2-infected cells, cytopathic effect rescue, plate reader; in the data active means CPE inhibition above about 20%, passing the limit was not always enough; inconclusive means no clear call, values can overlap the other calls; tested in BHK-21 cells;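 further: 0% = median of neutral control wells and 100% = median of positive control wells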
* = called active by the depositor; ? = inconclusive; . = not tested or not shown; [ ] = another dose, or the depositor's remark. The list is not random: actives were taken first. Their share in the collection is about 2.2%.

SMILES	C2C12 statin	miR-122 sensor	PvdQ acylase	PGC1a acetyl inh	DENV2 CPE rescue
CCOc1ccc2nc(N3CCCC(C(=O)N4CCN(CC)CC4)C3)sc2c1 (stereo not given)	116.3*	1.8	-11.2	-5.9	7.7
O=C1OC(N2C(=O)CC[C@H]2C(=O)NCC2CCCO2)c2ccccc21 (stereo not given in full)	-10.4	-2.2	-5.6	-1.2	27.8*
CNC(=O)C[C@H]1CC[C@H]2[C@H](COc3ccc(NC(=O)Nc4ccc(F)c(F)c4)cc3C(=O)N2C)O1	6.5	25.0[16.7 µM]	.	2.2	1.3
C[C@H](CO)N1C[C@H](C)[C@@H](CN(C)S(C)(=O)=O)Oc2cc(C#Cc3ccccc3)ccc2S1(=O)=O	-13.8	130.2*[16.7 µM]	.	10.6	0.1
Cc1cc(/C=C\c2ccc3cc(N(C)C)ccc3[n+]2C)c(C)n1-c1ccccc1	-205.7	-26.4	-5.4	67.6*	.
O=C(C1CCCC1)N1CC(=O)N2[C@H](CO)[C@@H](c3ccc(Br)cc3)[C@@H]2C1	.	.	.	-6.1	-1.6
CN(CC(=O)Nc1c(Cl)cccc1Cl)C(=O)c1ccc(NS(=O)(=O)c2ccc3[nH]c(=O)[nH]c3c2)cc1	3.8	-3.6	0.4	6.3	40.4*
COc1ccccc1/C=C(/C(=O)OCC(=O)Nc1ccccc1C)c1ccccc1	.	.	1.3	.	10.8
O=[N+]([O-])c1ccccc1S(=O)(=O)Nc1cccc(-c2ccc3nncn3n2)c1	-13.0	8.3	-14.7	19.9	64.8*
C[C@@H]1CN([C@@H](C)CO)C(=O)c2cc(NS(=O)(=O)c3ccccc3)ccc2O[C@@H]1CN(C)C(=O)Nc1ccccc1	21.7	-7.1[16.7 µM]	.	1.5	-7.5
O=C(Cc1ccccc1)NCC(=O)OCC(=O)c1ccccc1Cl	.	.	-6.1	.	-2.0
COc1cccc(-c2cn(CC[C@H]3CC[C@@H](NS(=O)(=O)Cc4ccccc4)[C@@H](CO)O3)nn2)c1	5.6	5.6[16.7 µM]	.	-13.6	-3.8
C[C@H]1CN([C@@H](C)CO)C(=O)c2cccc(N(C)C)c2O[C@H]1CN(C)C	25.9	-3.1[16.7 µM]	.	10.1	-3.6
COc1ccc(NC(=O)N(C)C[C@@H]2OCCCC[C@@H](C)Oc3ccc(NS(=O)(=O)c4ccccc4)cc3C(=O)N([C@@H](C)CO)C[C@@H]2C)cc1	.	25.2[16.7 µM]	.	9.5	-7.9
Nc1cccc2cc(S(=O)(=O)O)ccc12	2.6	-5.0	-7.8	3.1	3.7
C[C@@H]1CN([C@@H](C)CO)C(=O)c2cc(NC(=O)c3ccncc3)ccc2O[C@H]1CN(C)C(=O)Nc1ccc2c(c1)OCO2	15.2	-4.9[16.7 µM]	.	-1.3	-5.9
O=C(CS(=O)(=O)c1ccccc1)N1CCN(c2ccccc2)CC1	-8.7	-1.4	-11.7	3.8	103.1*
CN1C(=O)c2cc(NC(=O)c3cscn3)ccc2OC[C@@H]2O[C@H](CC(=O)NCc3ccc(Cl)c(Cl)c3)CC[C@H]21	-12.9	-30.0[16.7 µM]	.	-3.6	4.7
O=C1C=C(c2cc(F)ccc2F)C[C@@H](c2ccc(F)cc2)C1	-0.8	4.6	64.2*	9.1	.
O=C1CNC[C@@H]2[C@@H](c3ccc(C4=CCCCC4)cc3)[C@H](CO)N12	.	.	.	-10.8	?
O=C(C[C@H]1C=C[C@@H](NC(=O)Nc2ccc(C(F)(F)F)cc2)[C@@H](CO)O1)NCc1ccccn1	.	.	.	6.4	20.1*
CN(C)CC(=O)N[C@H]1CC[C@H](CCn2cc(C3CCCCC3)nn2)O[C@@H]1CO	2.7	-5.7[16.7 µM]	.	10.2	-5.0
COc1cccc(C2(c3cccc(OC)c3)CC2C(=O)Nc2ccc(F)cc2)c1 (stereo not given)	.	108.2*	-16.3	-8.0	32.0*
Nc1ccc2c(S(=O)(=O)O)cccc2c1S(=O)(=O)O	102.3*	-4.8	-28.8	10.0	13.7
OC(c1ccc(OCc2ccccc2)cc1)c1nnc(-c2ccccc2)o1 (stereo not given)	.	0.2	-11.6	5.1	.
SMILES	C2C12 statin	miR-122 sensor	PvdQ acylase	PGC1a acetyl inh	DENV2 CPE rescue
Cc1ccc(S(=O)(=O)Nc2ccc3ccccc3c2)cc1	-0.2	118.3*	-7.3	2.7	10.2
COc1ccc2c3c([nH]c2c1)[C@@H](CO)N(C(=O)Nc1cccc(F)c1)CC31CCN(CC2CC2)CC1	.	.	.	-14.1	-9.4
Fc1ccccc1CSc1nnc(-c2cccnc2)o1	.	.	-7.2	.	0.6
C[C@H](CO)N1C[C@H](C)[C@H](CN(C)Cc2ccc(Cl)c(Cl)c2)Oc2ccc(NC(=O)CCCCCC(=O)Nc3ccccc3N)cc2CC1=O	139.0*	14.3[16.7 µM]	.	3.3	19.1
CC1(C)CC(=O)C2=C(C1)Nc1ccccc1NC2c1ccccc1F (stereo not given)	-5.0	3.1	-13.5	11.4	-1.9
COC(=O)[C@H]1[C@H](CO)[C@H]2Cn3c(ccc(-c4ccccc4OC)c3=O)[C@H]2N1CC1CCCC1	6.6	.	.	.	-3.0
CC(C)(C)[S@@](=O)N1Cc2cc(C(=O)N3CCOCC3)nc(-c3cccc(Br)c3)c2[C@H]1CCO	.	.	.	.	-8.3
O=C(N[C@@H]1CC[C@H](CCNS(=O)(=O)Cc2ccccc2)O[C@H]1CO)c1ccc2c(c1)OCO2	7.1	.	.	-19.8	9.9
CC1(C)C(=O)Nc2ccccc2N1C(=O)COC(=O)C12CC3CC(CC(O)(C3)C1)C2	89.2*	.	-0.6	-7.7	.
Cn1c2c(c(=O)n(C)c1=O)C(CC(=O)Nc1ccccc1F)C(=O)N2 (stereo not given)	.	2.1	.	4.6	4.6
CO[C@H]1CN(C)C(=O)c2ccc(NC(=O)C3CC3)cc2OC[C@H](C)N(C(=O)C2CCOCC2)C[C@H]1C	6.3	2.2[16.7 µM]	.	.	7.3
COc1ccc(Nc2ccc(S(=O)(=O)N3CCCCC3)cc2[N+](=O)[O-])cc1Cl	-6.8	-8.4	5.0	-3.0	40.7*
CCOC(=O)c1c(-c2cccs2)csc1NC(=O)CN1CCOCC1	92.7*	-4.0	-15.8	1.0	.
CCC(=O)Nc1ccc2c(c1)OC[C@H](C)N(C(=O)CC)C[C@@H](C)[C@@H](OC)CN(C)C2=O	2.6	13.0[16.7 µM]	.	7.8	.
CCN1C(=NCc2ccco2)N[C@@H](c2cccc(C(F)(F)F)c2)C(C(=O)OC)=C1C	88.0*	-6.8	3.8	-11.6	-2.5
COCCOC(=O)N1C(=O)[C@@]2(c3cc(C#CC4(O)CCCCCC4)ccc31)[C@H](c1ccc(OCCO)cc1)N1[C@H](c3ccccc3)[C@H](c3ccccc3)OC(=O)[C@H]1[C@@H]2C(N)=O	.	.	.	-12.2	68.9*
Cc1cc(S(=O)(=O)Nc2cc(C)c(O)c(C)c2)c(C)s1	42.4	196.3*	-2.6	2.7	.
C[C@H](CO)N1C[C@H](C)[C@@H](CN(C)C(=O)CCC(F)(F)F)OCCCC[C@H](C)Oc2ccc(NS(=O)(=O)c3cccs3)cc2C1=O	.	-6.0[16.7 µM]	.	-1.3	0.9
C=CCN1C=C2C(=O)C(C)(OC(=O)CCC(=O)OC)C(=O)C=C2C=C1C1CC1 (stereo not given)	-4.1	-2.4	-11.1	3.2	49.7*
